Experimental data taken from PubChem BioAssay (NCI).
Compounds without any hit were thinned out: in the full panel of roughly 83,000, 20% have a hit.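 Activity criterion: percent growth below 10, measured after cells in 96-well plates were exposed to a single compound concentration for 48 hours.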 Values without a mark were called inactive. Activity calls are given as the source filed them.

What was measured:
Test in all cases: NCI-60 one-dose screen, 48 h (100 = growth as untreated, 0 = no growth, -100 = all killed)
Details in all cases: 10 µM unless noted
[1] = tested on: NCI-H23 lung
[2] = tested on: NCI-H226 lung
[3] = tested on: NCI-H322M lung
[4] = tested on: HOP-62 NSCLC
[5] = tested on: NCI-H460 lung
[6] = tested on: NCI-H522 lung
[7] = tested on: A549/ATCC NSCLC
[8] = tested on: 786-0 renal
[9] = tested on: COLO 205 colon
[10] = tested on: DU-145 prostate
[11] = tested on: K-562 leukemia
[12] = tested on: MALME-3M melanoma
[13] = tested on: MDA-MB-231 breast
[14] = tested on: RXF 393 renal
[15] = tested on: SF-268 CNS
[16] = tested on: SF-295 CNS
[17] = tested on: SF-539 CNS
[18] = tested on: UACC-257 melanoma
[19] = tested on: M14 melanoma

SMILES | growth [1] | growth [2] | growth [3] | growth [4] | growth [5] | growth [6] | growth [7] | growth [8] | growth [9] | growth [10] | growth [11] | growth [12] | growth [13] | growth [14] | growth [15] | growth [16] | growth [17] | growth [18] | growth [19]
Cc1occc1C(=O)NN1C(=O)/C(=C/C=C/c2ccc([N+](=O)[O-])o2)SC1=S | -84.1% (active) | -18.3% (active) | 66.8% | -9.58% (active) | -51.6% (active) | -91.5% (active) | 6.62% (active) | -69.7% (active) | -75.3% (active) | -57.7% (active) | 11.2% | -78.6% (active) | -89% (active) | -88.1% (active) | -64.3% (active) | 47% | -99.4% (active) | -44.5% (active) | -65.1% (active)
N/C(=N\c1nc2ccccc2s1)NC(=O)Nc1c(Cl)cccc1Cl | 31.9% | 67.2% | 68.2% | 58.7% | 17.8% | -19.3% (active) | 38.8% | 52.5% | 46.2% | 55.1% | 19.6% | 44% | 28.9% | 80.8% | 42.2% | 28.2% | 30.8% | 75.4% | 21.8%
COc1cc(C2CC(c3ccc(S(=O)(=O)NCCNc4nc(Nc5ccc(F)cc5)nc(N(C)C)n4)cc3)=Nc3c(N)nc(N)nc3N2)cc(OC)c1OC (centres undefined) | 93.5% | 91.4% | 86.7% | 94.3% | 84.5% | 84.2% | 97.9% | 75.3% | 104% | 103% | 47.2% | 84.4% | 43.7% | 74% | 82.8% | 94% | 86% | 97.9% | 101%
COc1cc2c3c(n(CCCN4CCC[C@@H]4CO)c(=O)c2cc1OC)-c1cc2c(cc1C3=O)OCO2 | -85.7% (active) | -66.5% (active) | -96.5% (active) | -53.3% (active) | -71.8% (active) | -82.1% (active) | -83.3% (active) | -86.3% (active) | -68.3% (active) | -100% (active) | 2.24% (active) | -85.6% (active) | -93.3% (active) | -66.5% (active) | -60.8% (active) | -86% (active) | -98.2% (active) | 71.2% | -85.9% (active)
COc1c(F)ccc(C(=O)Nc2ccc3nc(NC(=O)C4CCCN(S(=O)(=O)c5cccc(Br)c5)C4)sc3c2)c1F (centres undefined) | 96.3% | 88.4% | 94% | 107% | 80.3% | 78.9% | 75.6% | 70% | 86.4% | 91.4% | 60.2% | 99.4% | 90.7% | -3.33% (active) | 69.7% | 84.5% | 74.5% | 92.4% | 87.2%
O=C(COc1ccc(NC(=O)Nc2ccc(Cl)c(Cl)c2)cc1)N=Nc1c(O)[nH]c2ccccc12 | -43.7% (active) | -34.7% (active) | 28% | -53.1% (active) | -63.4% (active) | -42.8% (active) | -36.3% (active) | -71.9% (active) | -41.7% (active) | -42.7% (active) | 5.06% (active) | -79.3% (active) | -66.8% (active) | -52.7% (active) | -5.94% (active) | -48.9% (active) | -86.3% (active) | -44.5% (active) | -76.5% (active)
COc1cc(/C=C2\C(=N)N=C(SCc3nc4ccccc4[nH]3)NC2=O)ccc1O | 96.8% | 92.8% | 103% | 101% | 102% | 99.2% | 110% | 109% | 110% | 108% | 103% | 91.1% | 86.4% | 113% | 111% | 101% | 99.2% | 105% | 95.4%
CCOC(=O)c1ccc(Nc2nc(NN)nc(-c3ccc(F)cc3)c2C#N)cc1 | 110% | 116% | 109% | 103% | 112% | 98.5% | 105% | 103% | 119% | 113% | 32.2% | 98.5% | 76.7% | 142% | 109% | 97.8% | 104% | 103% | 98%
CC12CC[C@@H]3[C@]4(C)COC(c5cn[nH]c5-c5cccc(Cl)c5)O[C@@H]4CC[C@@]3(C)[C@@H]1CC(C1=CCOC1=O)O2 (some centres undefined) | 43.5% | 42.9% | 52.1% | 74.6% | 33.7% | 26.8% | 26.7% | 47.5% | 18.3% | 56.6% | 25% | 40.5% | 36.4% | 18.3% | 45.5% | 35.4% | 58.2% | 43.3% | 25.3%
C=C1CCC2C3(C)COC(c4ccco4)OC3CCC2(C)C1CC(Sc1ccccc1)C1=CCOC1=O (centres undefined) | 64.8% | 31.5% | 92.2% | 100% | 105% | 7.02% (active) | 53.7% | 62.7% | 98% | 78.4% | 18.5% | 94.9% | 78.5% | 96.5% | 91.5% | 76.1% | 48.3% | 54.1% | 61.6%
COc1cc2oc(-c3cccc(NC(=O)[C@H](Cc4ccccc4)NC(=O)OC(C)(C)C)c3)cc(=O)c2c(OC)c1OC | 39.1% | 28% | 46.1% | 49% | 11.5% | 30.3% | 24.7% | 43.8% | 33.8% | 35.7% | 23% | 35% | 42.7% | 31% | 62% | 36.8% | 43.1% | 75.5% | 51.7%
COc1ccc(/C=C2\C(=N)N=C(SCc3nc4ccccc4[nH]3)NC2=O)cc1 | 100% | 98.1% | 110% | 105% | 105% | 103% | 112% | 114% | 122% | 115% | 112% | 102% | 105% | 122% | 109% | 103% | 103% | 108% | 112%
CC(=O)/C=C/c1cccc2c1C(=O)NC(C)(c1cc3cc(Br)ccc3oc1=O)N2 (centres undefined) | 17.9% | 34.3% | 52.5% | 50% | 51.9% | 26.8% | 55.1% | 33.2% | 79.6% | 19.1% | 0.91% (active) | 31.3% | 18% | -12.9% (active) | 56.1% | 39% | 19.2% | 27.2% | 31.4%
COc1c(F)ccc(C(=O)Nc2ccc3nc(NC(=O)C4CCCN(S(=O)(=O)c5cccc(Cl)c5)C4)sc3c2)c1F (centres undefined) | 88.9% | 77.3% | 87.2% | 103% | 82% | 79% | 68% | 61% | 86.2% | 90.5% | 53.8% | 97.6% | 87.9% | -6.85% (active) | 86.9% | 78.7% | 70.7% | 84.7% | 84.7%
Cn1cc(-c2cc(N)n3nc(-c4c[nH]c5ccccc45)cc3n2)c2cc(Br)cnc21 | -63.8% (active) | -33.1% (active) | -50.8% (active) | -51.2% (active) | -65.1% (active) | -75.4% (active) | -33% (active) | -77% (active) | -89.3% (active) | 5.95% (active) | -23.9% (active) | -83.9% (active) | -83.4% (active) | -76.3% (active) | 0.392% (active) | -71.6% (active) | -93.5% (active) | -78.9% (active) | -71% (active)
CN(C)c1nc(NCCNS(=O)(=O)c2ccc(C(=O)/C=C/c3ccc(C(F)(F)F)cc3)cc2)nc(Nc2ccc(F)cc2)n1 | -5.94% (active) | -48.9% (active) | 27.7% | 68.7% | -19.6% (active) | -79.7% (active) | 10.1% | -75.7% (active) | -47.5% (active) | 6.99% (active) | -1.07% (active) | -2.41% (active) | -74.2% (active) | -81.4% (active) | 21.6% | -14.6% (active) | -97.5% (active) | 23.7% | -48.3% (active)
